Source: ChEMBL document CHEMBL4513216, “Probing the Open Global Health Chemical Diversity Library for Multistage-Active Starting Points for Next-Generation Antimalarials” (ACS Infect Dis, 2020)
Screen size: about 69,000 compounds; about 8,600 (12%) showed an effect of 50% or more. The sample as a whole holds a higher share of strong results than the screen did.

System: Plasmodium berghei
Assay: Screen against P. berghei liver stage (PbLuc), transformed with Luciferase, at 10uM
Assay type: functional, HepG2
Conditions: tested at 10 uM

Compound	INHIBITION [%]
Cc1cc(C(=O)N(C)C)nc(C2(C)CCCN2c2ccccc2)n1 (stereo not given)	23.9035
Cc1noc(C)c1CN1CCn2c(CN3CCN(C)CC3)cnc2C1	21.6
O=C1CCCN1c1cccc(N2CCC(NCCc3cscn3)CC2)c1	14.3
N#Cc1ccc(N2CCC3(CCC(=O)N3Cc3cccnc3)CC2)nc1	27.6
Nc1c(Cl)cnn1C1CCN(Cc2ccccc2)C1 (stereo not given)	37.7
COCCN(C)C[C@@H]1CCC[C@@H]2CN(c3ncccn3)C[C@@H]21	26
CCc1csc(C2CCCN(C(=O)c3ccc4[nH]nnc4c3)C2)n1 (stereo not given)	-10.1
CCn1c(C2CCN(C(=O)CCc3cc(Cl)no3)CC2)nn(C)c1=O	0
CCn1ccc2ccnc(CC3CN(C(=O)c4ccc(F)cc4)C3)c21	16.5
Cc1nc(CN2CCCc3cc(OC(F)(F)F)ccc32)oc1C	37.9
COc1cccc(S(=O)(=O)NC(=O)C2CC(c3ccccc3)=NO2)c1 (stereo not given)	-24.7
CCc1cccc(N2CCC(NC(=O)c3ccc(=O)[nH]n3)CC2)c1	21.9
CSc1nccc(N2CCCC(c3nccn3C(C)C)C2)n1 (stereo not given)	27.6
Cc1ccc2cccc(C(=O)NCC3CCN(C(C)C)C3)c2n1 (stereo not given)	50.1
Cc1cc(N2CCN(Cc3ccccc3)CC(O)C2)cc(C)n1 (stereo not given)	36.8
CC(C)CN1CCCC12CCN(c1nncs1)C2 (stereo not given)	37.8
Cc1ncsc1CN1Cc2cnn(C)c2C(COCC2CC2)C1 (stereo not given)	-0.813
O=C(c1ccccc1N1CCOCC1)N1CCCC(n2ccnc2)C1 (stereo not given)	22.1
Cc1cc(C)n(C2=NC(NCCC(C)C)c3c(sc4c3CCCC4)N2)n1 (stereo not given)	90.5
Cc1nnc(N2CC[C@H]3C[C@@H](C(=O)N4CCCC4)O[C@H]3C2)s1	-0.388
CN1CSC[C@H]1C(=O)N1CCC(CCc2ccccc2)CC1	-29
Cc1nn(C)c2sc(C(=O)N3CCCC(n4ccnc4C)C3)cc12 (stereo not given)	28.4
CC(C)=CCCC(C)CN1CCC(n2cc(C(C)(C)O)nn2)CC1 (stereo not given)	-94.3
CCn1ccnc1CN1CCCC(CO)(Cc2cccc(Cl)c2)C1 (stereo not given)	79.3
CNc1ccc(CC2CCCN(C(=O)c3scnc3C)C2)nn1 (stereo not given)	26.3
Cc1cnccc1N1CCN(c2nccc(CCC(F)(F)F)n2)CC1	83.2
Cn1cc(CN2CCC(F)(F)C3(CCN(c4ccccn4)C3)C2)cn1 (stereo not given)	0.618
Cc1ccc(NC(=O)[C@@H]2C[C@H](C(=O)O)CN(Cc3sccc3C)C2)cn1	29.4

Compound	INHIBITION [%]
CN(C(=O)c1ccc(C#N)cc1)c1nnc(C2CCOC2)s1 (stereo not given)	-0.585
O=C(NCCn1cccc1)C1CCC(=O)N(C2CCCC2)C1 (stereo not given)	41.2
CN(C)CCCNC(=O)c1ccc(Cl)cc1Cl	16
N#Cc1cccc(C(=O)NS(=O)(=O)c2ccc(C#N)c(Cl)c2)c1	50.7
COc1cc(CNc2cc(-c3nncn3C)ccn2)cc(OC)c1OC	53.4
Cc1cc(CN2CCC(CNS(=O)(=O)c3ccccc3Cl)CC2)c(C)o1	30.7
COCC(=O)N1CCC(c2c(C(=O)N(C)C)sc3ncccc23)C1 (stereo not given)	9.54
CC(C)c1cc(=O)[nH]c(-n2nc(C3CC3)cc2N)n1	97
NCC(=O)N1CCCCC1c1ccc(F)cc1 (stereo not given)	74
c1ccc2sc(CN3CCCC3c3noc(C4CC4)n3)nc2c1 (stereo not given)	78
Cc1nonc1NC(=O)C1SCCc2ccccc21 (stereo not given)	-92.8
CCCc1ccc(S(=O)(=O)NC2(CC(N)=O)CCC2)cc1	51.3
Cn1ccnc1CN1CCCC2(CCN(CC3CCCO3)CC2)C1 (stereo not given)	38.1
COCc1nn(C)c2c1CCN(Cc1cnn(C)c1)C2	-17.1
COc1ccccc1C(C)N(C)Cc1nc2c(cnn2C)c(=O)[nH]1 (stereo not given)	-75.245
Cc1ccc(CN(CCN(C)C)C(=O)Nc2cnn(C)c2)s1	46.4
Cc1n[nH]c(SCC(=O)NC(c2ccncc2)C(C)C)n1 (stereo not given)	50.1
Cc1cnn(CCC(=O)N2CCN(c3ccc(C#N)cn3)CC2)c1	5.9
COc1ccc(C)cc1CN1CCOC(Cn2nc(C)nc2C)C1 (stereo not given)	-10.6
Cc1cc(SCC(=O)O)nc2nn(CC(F)F)c(C)c12	96
COc1ccc(CC(=O)N2CCCC(Cn3cc(CN)nn3)C2)cc1 (stereo not given)	12.7
Cc1ccccc1Cc1nc(CSc2nnc(N)n2C)no1	10.7
CCC(CNC(=O)c1cccc(S(=O)(=O)NC)c1)N1CCCC1 (stereo not given)	18
O=C(CC1CCCC1)N1C[C@@H]2CCN(c3cccnc3)C[C@@H]2C1	60.7
CCn1c(=O)[nH]c2cn(-c3cccc(Cl)c3)c(=O)n21	-35.5
Cc1ccnn1CCC(=O)N1CCCC2(C1)NC(=O)c1ccccc1O2 (stereo not given)	-2.2
CCOc1cc(-c2cc(=O)n3c(n2)CCCCC3)ccc1O	-6.09
